Results taken from a collection of fitness landscapes (doi:10.1038/s41467-024-54723-y).
In all, about 18,000 sequences were measured (“TetR repression strength (sort-seq, GFP reporter)”: median about 0.23, highest 2% from about 0.68 on). The sample holds the highest values, similar sequences and a random draw of the others, so the mix is not that of the screen.

The sequences below were run against TetR (class B, Tn10) (UniProt P04483) (assay: TetR repression strength (sort-seq, GFP reporter) (relative to tetO2 = 1); higher = stronger repression). Conditions: E. coli.
Chain of TetR (class B, Tn10) (P04483 whole entry): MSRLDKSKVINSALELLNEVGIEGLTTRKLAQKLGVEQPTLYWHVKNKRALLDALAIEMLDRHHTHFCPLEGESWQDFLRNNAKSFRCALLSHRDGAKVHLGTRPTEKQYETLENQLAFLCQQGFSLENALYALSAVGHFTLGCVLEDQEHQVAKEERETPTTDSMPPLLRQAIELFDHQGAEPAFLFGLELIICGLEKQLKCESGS
Summary of the method: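 Repression strength was calculated by subtracting the read-weighted mean bin from the top bin index plus one and dividing by the unaltered operator's value. The plasmid library was low-copy in E. coli SIG10-MAX, with eight randomized operator positions between a constitutive promoter and sfGFP and constitutive TetR. Cultures grew 5 h at 37 °C in LB containing 50 µg/mL chloramphenicol before 10^6 cells were sorted by FACS into 13 fluorescence bins, each sequenced on Illumina. Three independent transformations were averaged for members having ≥30 reads in all replicates and a CV ≤0.5.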
TCCCCTGGAGTCGGGGAGA gave a TetR repression strength of 0.222. Sequence TCCCTATAAGTCGTCGAGA has a TetR repression strength of 0.307. For TCCCCGAAAGTCGCGGAGA, the TetR repression strength was 0.128. Sequence TCCCGGGCAGTCGTCGAGA has a TetR repression strength of 0.311. TCCCGTCTAGTTAGAGAGA gave a TetR repression strength of 0.224. For TCCCGCGTAGTGGTTGAGA, the TetR repression strength was 0.826. Work on TCCCGGGCAGTTCAAGAGA yielded a TetR repression strength of 0.417. Sequence TCCCTCTCAGTGATGGAGA has a TetR repression strength of 0.546. Sequence TCCCGTTAAGTTGCTGAGA has a TetR repression strength of 0.517. Work on TCCCATTAAGTGAACGAGA yielded a TetR repression strength of 0.253. TCCCGATGAGTTAGCGAGA was tested, and the TetR repression strength was 0.201. TCCCTCCCAGTGGAAGAGA showed a TetR repression strength of 0.491. For TCCCGCTCAGTGGTAGAGA, the TetR repression strength was 0.428. In the case of TCCCTCTGAGTGCTCGAGA, the TetR repression strength is reported as 0.315. In the case of TCCCTATGAGTGGTAGAGA, the TetR repression strength is reported as 0.288. Sequence TCCCGCAGAGTTAGAGAGA has a TetR repression strength of 0.5. Sequence TCCCTCCGAGTAGGTGAGA has a TetR repression strength of 0.222. TCCCTATTAGTGCTAGAGA gave a TetR repression strength of 0.466. TCCCCAAGAGTTTGGGAGA was tested, and the TetR repression strength was 0.217. TCCCAGACAGTGATAGAGA was tested, and the TetR repression strength was 0.384. Work on TCCCCATTAGTCGCGGAGA yielded a TetR repression strength of 0.241. Sequence TCCCTAGTAGTGGCTGAGA has a TetR repression strength of 0.905. In the case of TCCCACATAGTTTAAGAGA, the TetR repression strength is reported as 0.187. Sequence TCCCGCGGAGTGGTTGAGA has a TetR repression strength of 0.768. With TCCCGGTCAGTGCTAGAGA the TetR repression strength was 0.638. TCCCCACCAGTGGCGGAGA gave a TetR repression strength of 0.231. For TCCCGGGCAGTCTGAGAGA, the TetR repression strength was 0.179. In the case of TCCCTATGAGTAAAAGAGA, the TetR repression strength is reported as 0.24. TCCCAGTAAGTCGGGGAGA was tested, and the TetR repression strength was 0.698. Sequence TCCCAATCAGTCATCGAGA has a TetR repression strength of 0.557. TCCCTTGGAGTCGGGGAGA gave a TetR repression strength of 0.319. TCCCTGAAAGTCTACGAGA gave a TetR repression strength of 0.815. With TCCCTGGGAGTTGGGGAGA the TetR repression strength was 0.211. TCCCGGTTAGTTGAGGAGA was tested, and the TetR repression strength was 0.12. Work on TCCCACACAGTCGGAGAGA yielded a TetR repression strength of 0.333. In the case of TCCCGGACAGTGTGTGAGA, the TetR repression strength is reported as 0.2. In the case of TCCCCGCGAGTGACAGAGA, the TetR repression strength is reported as 0.569. TCCCACGTAGTGCAAGAGA gave a TetR repression strength of 0.62. TCCCGGTCAGTTCCTGAGA gave a TetR repression strength of 0.26. Work on TCCCTCAAAGTGTACGAGA yielded a TetR repression strength of 0.165. For TCCCAGGGAGTGTTAGAGA, the TetR repression strength was 0.263. TCCCCATGAGTAGTCGAGA was tested, and the TetR repression strength was 1.03. Sequence TCCCTATGAGTTCCCGAGA has a TetR repression strength of 0.289. TCCCGAGGAGTGGCTGAGA gave a TetR repression strength of 0.0686. In the case of TCCCGCCGAGTCGTCGAGA, the TetR repression strength is reported as 1.24. Work on TCCCGCTAAGTCCGGGAGA yielded a TetR repression strength of 0.188. TCCCGAACAGTGTGTGAGA showed a TetR repression strength of 0.161. For TCCCGGTTAGTGCAAGAGA, the TetR repression strength was 0.415. TCCCGTCGAGTTTTTGAGA showed a TetR repression strength of 0.363. With TCCCACCCAGTAGTGGAGA the TetR repression strength was 0.211. Sequence TCCCATCCAGTGGGGGAGA has a TetR repression strength of 0.175. TCCCTAACAGTTACTGAGA gave a TetR repression strength of 0.297. Sequence TCCCTGCTAGTGATCGAGA has a TetR repression strength of 0.745. TCCCCCTGAGTTTATGAGA was tested, and the TetR repression strength was 0.265. TCCCGGGGAGTCTGGGAGA gave a TetR repression strength of 0.179. TCCCTATCAGTGGTGGAGA showed a TetR repression strength of 0.402. In the case of TCCCTTCAAGTGTAAGAGA, the TetR repression strength is reported as 0.158. TCCCCCCTAGTACGTGAGA was tested, and the TetR repression strength was 0.814. For TCCCCACTAGTAAAAGAGA, the TetR repression strength was 0.303. With TCCCGCGGAGTGTAAGAGA the TetR repression strength was 0.256. TCCCAGAGAGTTAGCGAGA showed a TetR repression strength of 0.557. For TCCCAGTGAGTGCGCGAGA, the TetR repression strength was 0.286. Work on TCCCATTTAGTCGCGGAGA yielded a TetR repression strength of 0.755. With TCCCCGCGAGTAGGGGAGA the TetR repression strength was 0.245. TCCCGGATAGTACTAGAGA was tested, and the TetR repression strength was 0.291. Sequence TCCCGCGAAGTTGTTGAGA has a TetR repression strength of 0.112. In the case of TCCCCAGTAGTGGGCGAGA, the TetR repression strength is reported as 0.963. With TCCCGGGCAGTGGGGGAGA the TetR repression strength was 0.347. TCCCGTCTAGTGTTAGAGA gave a TetR repression strength of 0.851. With TCCCTTCCAGTATCAGAGA the TetR repression strength was 0.0836. Work on TCCCGGGTAGTTCGAGAGA yielded a TetR repression strength of 0.289. TCCCTTATAGTACAGGAGA gave a TetR repression strength of 0.103. Work on TCCCTCTCAGTTGATGAGA yielded a TetR repression strength of 0.736. TCCCGGGCAGTAATCGAGA gave a TetR repression strength of 0.121. TCCCCTCGAGTCTGAGAGA was tested, and the TetR repression strength was 0.89. TCCCGGTGAGTAAACGAGA showed a TetR repression strength of 0.0592. In the case of TCCCTTACAGTGCGTGAGA, the TetR repression strength is reported as 0.183. TCCCACTCAGTGAGAGAGA gave a TetR repression strength of 0.514. With TCCCTTGGAGTATATGAGA the TetR repression strength was 0.119. TCCCTATCAGTACCTGAGA was tested, and the TetR repression strength was 0.867. Sequence TCCCGGGGAGTGGGCGAGA has a TetR repression strength of 0.225. With TCCCAGTTAGTTGAGGAGA the TetR repression strength was 0.231. TCCCGGGGAGTGCAGGAGA gave a TetR repression strength of 0.176. TCCCTGTCAGTCATAGAGA was tested, and the TetR repression strength was 0.617. In the case of TCCCGCTTAGTCCGTGAGA, the TetR repression strength is reported as 0.183. TCCCACCGAGTGTTGGAGA gave a TetR repression strength of 0.286. In the case of TCCCTATAAGTAGGAGAGA, the TetR repression strength is reported as 0.228. TCCCTTCCAGTGATAGAGA gave a TetR repression strength of 0.668. With TCCCTGTCAGTAATCGAGA the TetR repression strength was 0.535. TCCCCTAGAGTCGATGAGA showed a TetR repression strength of 0.271. For TCCCAAGTAGTCAATGAGA, the TetR repression strength was 0.663. TCCCAGCGAGTGACCGAGA showed a TetR repression strength of 0.694. TCCCCTTAAGTGGTAGAGA was tested, and the TetR repression strength was 0.201. In the case of TCCCAAGGAGTCGGCGAGA, the TetR repression strength is reported as 0.743. TCCCCAGAAGTGCGTGAGA was tested, and the TetR repression strength was 0.0661. With TCCCTGGTAGTACGAGAGA the TetR repression strength was 0.219. For TCCCGAAAAGTGCAGGAGA, the TetR repression strength was 0.26. With TCCCATCGAGTACTGGAGA the TetR repression strength was 1.02. TCCCTATCAGTGACTGAGA showed a TetR repression strength of 0.722. In the case of TCCCGACAAGTGCAGGAGA, the TetR repression strength is reported as 0.684. With TCCCTAACAGTAATAGAGA the TetR repression strength was 0.569. For TCCCGTCTAGTACTCGAGA, the TetR repression strength was 0.262. Sequence TCCCACATAGTAAGTGAGA has a TetR repression strength of 0.207.
